These results are taken from the supplement of paper PMC8975748.

Where a name gives a salt, the structure may show the parent alone.

This experiment has as its system Saccharomyces cerevisiae BY4741 SeMeCo community. The experiment is described as follows: z-score of subpopulation abundance vs DMSO median, subpopulation auxotrophic for UM; higher = larger share of this subpopulation than in DMSO controls. The following applies: 10 µM; 24 h; SM minimal medium; subpopulation (auxotrophy): UM. In short, it runs like this: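 Four plasmids, each restoring a single auxotrophy and encoding a distinct fluorescent protein, were carried by a Saccharomyces cerevisiae BY4741 community. After overnight growth to OD600 1.0 and dilution to 0.3, 70 µl per well was grown for 24 h in minimal SM medium on 384-well plates acoustically predosed with library drugs at 10 µM final. Following paraformaldehyde fixation, automated confocal microscopy was used, with single-auxotroph fluorescent strains defining thresholds and autofluorescence correction. Subpopulation abundance was then scored as a z-score against the vehicle-well median.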
On to `CN(C)[C@@H](CCOc1cccc2ccccc12)c1ccccc1` [Dapoxetine HCl], for which the “z-score of subpopulation abundance” value was -0.35.

For `CC1(C)S[C@@H]2[C@H](NC(=O)Cc3ccccc3)C(=O)N2[C@H]1C(=O)O.CCN(CC)CCOC(=O)c1ccc(N)cc1` [Penicillin G Procaine], the “z-score of subpopulation abundance” value was 0.64.

Regarding `CC(=O)Oc1ccccc1C(=O)O` [Aspirin], the “z-score of subpopulation abundance” value is -0.21.

Regarding `CCN1CCC[C@H]1CNC(=O)c1cc(S(N)(=O)=O)ccc1OC` [Levosulpiride], the “z-score of subpopulation abundance” value amounted to 0.08.

On to `CC[C@H]1OC(=O)[C@H](C)[C@@H](O[C@H]2C[C@@](C)(OC)[C@@H](O)[C@H](C)O2)[C@H](C)[C@@H](O[C@@H]2O[C@H](C)C[C@H](N(C)C)[C@H]2O)[C@](C)(O)C[C@@H](C)CN(C)[C@H](C)[C@@H](O)[C@]1(C)O` [Azithromycin], for which the “z-score of subpopulation abundance” value was -0.55.

`Clc1ccccc1C(c1ccccc1)(c1ccccc1)n1ccnc1` [Clotrimazole]: the “z-score of subpopulation abundance” value came out at 18.8.

For the compound `CO/N=C(\C(=O)N[C@@H]1C(=O)N2C(C(=O)O)=C(CSc3nc(=O)c(O)nn3C)CS[C@H]12)c1csc(N)n1` [Ceftriaxone Sodium Trihydrate], the “z-score of subpopulation abundance” value is -2.42.

Take `CCOC(=O)C1=C(C)NC(C)=C(C(=O)OC)C1c1cccc(Cl)c1Cl` (configuration not stated) [Felodipine]: the “z-score of subpopulation abundance” value was -7.8.

As to `C[C@@H](O)[C@H]1C(=O)N2C(C(=O)O)=C([C@H]3CCCO3)S[C@H]12` [Faropenem Sodium], the “z-score of subpopulation abundance” value worked out at 1.27.

As to `O=C1CCc2cc(OCCCCc3nnnn3C3CCCCC3)ccc2N1` [Cilostazol], the “z-score of subpopulation abundance” value is -0.9.

Consider `COc1cc(NS(=O)(=O)c2ccc(N)cc2)ncn1` [Sulfamonomethoxine], for which the “z-score of subpopulation abundance” value came out at 0.65.

Take `Nc1nc2ccc(OC(F)(F)F)cc2s1` [Riluzole]: the “z-score of subpopulation abundance” value is -0.42.

Consider `CCCCC(F)(F)[C@@]1(O)CC[C@H]2[C@@H](CC(=O)[C@@H]2CCCCCCC(=O)O)O1` [Lubiprostone], for which the “z-score of subpopulation abundance” value is -0.29.

As to `CCCCCc1ccc(C)cc1O` [Amylmetacresol], the “z-score of subpopulation abundance” value was -0.13.

As to `CCN(CC)CCOC(=O)c1ccc(N)cc1` [Procaine HCl], the “z-score of subpopulation abundance” value is -0.8.

As for `O=C(O)CCC(=O)Nc1ccc(S(=O)(=O)Nc2nccs2)cc1` [Succinylsulfathiazole], the “z-score of subpopulation abundance” value turned out to be 0.02.

With `CCOC(=O)C1=C[C@]2(CC)CCCN3CCc4c(n1c1ccccc41)[C@@H]32` [Vinpocetine], the “z-score of subpopulation abundance” value came out at 1.1.

Regarding `CCC(=O)c1c(O)cc(O)cc1O` [Flopropione], the “z-score of subpopulation abundance” value was determined as 0.25.

As for `Oc1c(Cl)cc(Cl)c(Cl)c1Cc1c(O)c(Cl)cc(Cl)c1Cl` [Hexachlorophene], the “z-score of subpopulation abundance” value was 5.02.

`CC1(C)S[C@@H]2[C@H](NC(=O)[C@H](N)c3ccc(O)cc3)C(=O)N2[C@H]1C(=O)O` [Amoxicillin]: the “z-score of subpopulation abundance” value was 0.46.

Consider `CCCc1nc(C)c2c(=O)nc(-c3cc(S(=O)(=O)N4CCN(CC)CC4)ccc3OCC)[nH]n12` [Vardenafil HCl Trihydrate], for which the “z-score of subpopulation abundance” value was found to be 0.56.

In the case of `CCC(C)(C)C(=O)O[C@H]1C[C@@H](C)C=C2C=C[C@H](C)[C@H](CC[C@@H]3C[C@@H](O)CC(=O)O3)[C@H]21` [Simvastatin], the “z-score of subpopulation abundance” value is 0.62.

On to `COCCCN1CCC(NC(=O)c2cc(Cl)c(N)c3c2OCC3)CC1` [Prucalopride], for which the “z-score of subpopulation abundance” value was 0.57.

Regarding `C1N2CN3CN1CN(C2)C3` [Methenamine], the “z-score of subpopulation abundance” value was 0.8.

For the compound `C[C@H]1c2cccc(O)c2C(O)=C2C(=O)[C@]3(O)C(O)=C(C(N)=O)C(=O)[C@@H](N(C)C)[C@@H]3[C@@H](O)[C@@H]21` [Doxycycline], the “z-score of subpopulation abundance” value is -1.44.

In the case of `CCc1c2c(nc3ccc(OC(=O)N4CCC(N5CCCCC5)CC4)cc13)-c1cc3c(c(=O)n1C2)COC(=O)[C@]3(O)CC` [Irinotecan HCl Trihydrate], the “z-score of subpopulation abundance” value was -0.07.

Turning to `C/C=C\c1ccc(O)c(OC)c1` [Isoeugenol], the “z-score of subpopulation abundance” value is 1.01.
